Reference: PubChem BioAssay (EPA / NIEHS)
Activity calls are given as the source filed them. Rule for the calls: active = hit-call score of the fitted dose curve at least 0.9, where 1 is the maximum; inactive = score below 0.9.

Read-out: Cytochrome P450 (CYP24A1), CYP24A1 (gene 1591)
Experiment: LTEA_HepaRG_CYP24A1: Life Technologies and Expression Analysis (LTEA) Assay for Cytochrome P450 (CYP24A1) using HepaRG (AID 2283478)
Details: mRNA level, 48 h; actives raise or lower the signal
Experimental: LTEA_HepaRG is a cell based, multiplexed-readout assay that uses HepaRG, a human liver cell line, with measurements taken at 48 hours after chemical dosing on a 96-well plate.LTEA_HepaRG_CYP24A1 is one of 102 assay component(s) measured in the LTEA HepaRG cell culture assay. It is a marker of NR mediated metabolism.Data from the assay component LTEA_HepaRG_CYP24A1 was analyzed into 1 endpoint. This assay endpoint, LTEA_HepaRG_CYP24A1, was analyzed with bidirectional fitting relative to DMSO as the negative control and baseline of activity. Using a type of inducible reporter, measures of mRNA induction for gain or loss-of-signal activity can be used to understand regulation of transcription factor activity. To generalize the intended target to other relatable targets, this assay endpoint is annotated to the cyp intended target family, where the subfamily is xenobiotic metabolism.
A total of 1060 chemcials from the ToxCast library were tested in eight-point concentration-response experiments. Cell culture and cytotoxicity assays were conducted at Thermo Fisher Scientific's Custom Services facility (Madison, WI). A single lot of human HepaRG cells (Thermo Fisher Scientific, Frederick, MD) was used for the cell culture experiments. 96-well format collagen type I coated plates of human HepaRG cells were prepared using established methods. Briefly, cryopreserved HepaRG cells were thawed, plated at a density of approximately 100,000 cells/well in HepaRG Thaw, Plate, and General Purpose media (HPRG770, Thermo Fisher Scientific), and incubated for 48 hours. 0.5% DMSO was selected as vehicle control to balance the requisite need of DMSO in HepaRG cultures to maintain differentiation (for example, baseline metabolism, proportions of hepatocytes vs. cholangiocytes), while enabling further hepatic receptor pathway activation (for example, PXR and CAR) in response to chemical exposure. 48 hours after plating, the culture medium was replaced with HepaRG Serum-Free Incudtion Media. Cells were exposed to each test chemical in duplicate and maintained in CO2 incubators for another 48 hours. Chemical plates were thawed to room temperature and 200x concentrations of treatment groups were prepared. 8-point conentration-reponse curves were made with the highest exposure at 100 uM, followed by half-log dilutions, all in 0.5% DMSO. Each test plate contained variouse controls, induction positive controls (1mM phenobarbital), cytotoxicity positive controls ([…] aflatoxin B1), vehicle controls (0.5% DMSO), and total lysis controls (0.5% DMSO). Cell morphology images were taken using an Essen IncuCyte FLR automated microscope, with six 96-well plates imaged in about 24 minutes. Images were captured and exported and JPEG files. Spent culture media was transfered to black-well plates for the LDH assay, and remaining media was sorted at -80 C for later use. Cells were treated with RLT buffer and frozen until shipped for gene expression analysis. Total RNA was isolated from the cell suspension in 75 uL of Buffer RLT (Qiagen, Germantown, MD 20874) by Quintiles/Expression Analysis (Durham, NC) using a custom isolation procedure. Total RNA from each plate well was transferred to a preamplification plate. Fluidigm's 96.96 Dynamic ArrayTM (Fluidigm, Amsterdam, the Netherlands) technology was used for gene expression analyses by quantitative reverse transcription polymerase chain reaction (qRT-PCR, performed by Quintiles/Expression Analysis, Durham, NC)89. Standard TaqManTM Assays (Applied Biosystems/ThermoFisher Scientific, Foster City, CA) were used to assess the expression of 93 genes selected based on their selectivity and sensitivity to important hepatic receptors known to be modulated by environmental chemicals; importance in human hepatocyte functionality; and hepatotoxicity. […]

Row | SMILES | outcome
1 | COc1ccccc1N | inactive
2 | Oc1cc(Cl)c(Cl)cc1Cl | inactive
3 | N#Cc1cccnc1 | inactive
4 | OCCN(CCO)CCO | inactive
5 | Cc1cc(C)cc(C)c1 | inactive
6 | CC(C)(C)c1ccccc1O | inactive
7 | CC(C)O.CC(C)O.OCCN(CCO)CCO.OCCN(CCO)CCO.[Ti] | inactive
8 | CCCCCCCCCCCCc1cccc(S(=O)(=O)O)c1 | inactive
9 | O=C(N[C@H]1CN2CCC1CC2)c1ccc2c(c1)OCCO2 | inactive
10 | CN(C)C(=S)S | inactive
11 | Clc1cccc(Cl)c1Cl | inactive
12 | Clc1cccc(Cl)c1 | inactive
13 | O=C(O)C1(c2ccc3c(c2)OC[C@H](Cc2ccc(-c4ccccc4)cc2)[C@H]3O)CCCC1 | inactive
